Article PMC8384837, “Expanding the binding specificity for RNA recognition by a PUF domain”

Each sequence was assayed against PUM1 PUF domain R1-KGQ (Homo sapiens, UniProt Q14671 828-1176, S863K;R864G) (assay: yeast three-hybrid, YBZ-1, SC-Leu-His + 0.5 mM 3-AT, 4 days). Details: tags: N-Gal4 AD-HA kept; label: inside an RPR1-promoter hybrid RNA with tandem MS2 sites; ssRNA.
Procedure, shortened: (§1)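 Matching RNA elements and Pumilio-1 PUF domain libraries, randomized at the three base-contacting residues of every repeat, were co-expressed from a centromeric plasmid in strain YBZ-1 (LexA–MS2 coat fusion, HIS3 reporter). The repeat regions were PCR-amplified and Illumina-sequenced from cells grown four days on SC-Leu (input) or SC-Leu-His + 0.5 mM 3-AT (selection). The interaction score is the log change in variant frequency from input to selection. It is computed in log2, with a pseudocount of 1 for absent variants.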
For “GGCUAGAACUAGUGGAUCCCCCGGCGCCCGGCGGCUCGAGCCCGGGUAAGUGUAAAUCGUCUGCAUGCCGCCGGGCGCCAUGCCUGCAGGUCGACUCUAGAAAACAUG”, the binding signal was 4.94 log2 enrichment (interaction score).
“GGCUAGAACUAGUGGAUCCCCCGGCGCCCGGCGGCUCGAGCCCGGGUAAGUGUAAAUGGUCUGCAUGCCGCCGGGCGCCAUGCCUGCAGGUCGACUCUAGAAAACAUG” was tested, and the binding signal was 2.56 log2 enrichment (interaction score).
With “GGCUAGAACUAGUGGAUCCCCCGGCGCCCGGCGGCUCGAGCCCGGGUAAGUGUAAAUUGUCUGCAUGCCGCCGGGCGCCAUGCCUGCAGGUCGACUCUAGAAAACAUG” the binding signal was 5.42 log2 enrichment (interaction score).

The sequences below were run against PUM1 PUF domain R4-WSA (Homo sapiens, UniProt Q14671 828-1176, N971W;H972S;Q975A) in the same assay as above. Details: tags: N-Gal4 AD-HA kept; label: inside an RPR1-promoter hybrid RNA with tandem MS2 sites; ssRNA.
Procedure, shortened: as §1
For “GGCUAGAACUAGUGGAUCCCCCGGCGCCCGGCGGCUCGAGCCCGGGUAAGUGUAUAUAGUCUGCAUGCCGCCGGGCGCCAUGCCUGCAGGUCGACUCUAGAAAACAUG”, the binding signal was 2.96 log2 enrichment (interaction score).
“GGCUAGAACUAGUGGAUCCCCCGGCGCCCGGCGGCUCGAGCCCGGGUAAGUGUAAAUAGUCUGCAUGCCGCCGGGCGCCAUGCCUGCAGGUCGACUCUAGAAAACAUG” was tested, and the binding signal was 1.33 log2 enrichment (interaction score).
“GGCUAGAACUAGUGGAUCCCCCGGCGCCCGGCGGCUCGAGCCCGGGUAAGUGUACAUAGUCUGCAUGCCGCCGGGCGCCAUGCCUGCAGGUCGACUCUAGAAAACAUG” was tested, and the binding signal was 2.8 log2 enrichment (interaction score).
